Screening data as filed in PubChem BioAssay.
tim10-1 inh – growth inhibitors of tim10-1 mutant yeast; S. cerevisiae tim10-1 ts strain growth, BacTiter-Glo, 24 h; inhibition, % at 20 µM; 330,000 compounds, 2.2% hits; AID 463190;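 active = inhibition of at least 40%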;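 also: mutant grown at 25 °C; 0% = DMSO wells with yeast and 100% = wells holding no yeast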
SKKanGAS inh – blocks kanamycin growth of S. pyogenes SKKanGAS strain | BacTiter-Glo, 6 h | inhibition, % at 7.5 µM | 300,000 compounds, 1.3% hits;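 active = mean replicate score, as percent of positive control median, at least 50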;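 also: strain carries kanamycin resistance gene driven by streptokinase promoter and grows in 40 µg/ml kanamycin; loss of luminescence reflects streptokinase promoter inhibition or plain growth inhibition; 0% = median of DMSO wells and 100% = positive control at its reference dose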
NALP3 yeast inh – NALP3 inhibition in yeast. Yeast reconstituted NLRP3/ASC/caspase-1, beta-gal luminescence, 24 h. 330,000 compounds, 0.39% hits. inhibition, % at 10 µM;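 active = inhibition of 50% or more; inactive = inhibition below 50%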;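 also: plate controls were induced DMSO wells for no effect and uninduced yeast grown without galactose for full effect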
TIM10 inh – inhibits growth of TIM10 yeast strain; S. cerevisiae TIM10 strain growth, BacTiter-Glo luminescence, 24 h; inhibition, % at 10 µM; 330,000 compounds, 1.4% hits; AID 463195;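 active = inhibition of 40% or more at the single tested concentration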;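 also: wild-type TIM10 isogenic control strain grown at permissive 25 °C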
PfHsp90 yeast 2 – growth inhibition of yeast expressing Plasmodium Hsp90; S. cerevisiae expressing PfHsp90, BacTiter-Glo ATP, 48 h; yeast lacking PDR1 and PDR3 efflux regulators; inhibition, % at 9.4 µM; 310,000 compounds, 0.32% hits; AID 504621;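 active = every replicate shows inhibition above about 80%, whatever the replicate mean, limit read from the data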;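 also: 0% = DMSO neutral controls and 100% = 20 µM radicicol positive controls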
tim23-1 inh – inhibits growth of tim23-1 mutant yeast. AID 463212. inhibition, % at 20 µM. S. cerevisiae tim23-1 growth, BacTiter-Glo luminescence, 24 h. 330,000 compounds, 1.3% hits;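 active = growth inhibition of the mutant yeast at or above 50%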;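 also: temperature-sensitive mutant grown at 25 °C; plate controls were DMSO-treated mutant yeast for no effect and medium wells lacking yeast for full effect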
NALP3 yeast conf – NALP3 inhibition confirmation in yeast. shares compounds with NALP3 yeast inh. yeast expressing human NALP3, luminescence. inhibition, % at 10 µM. 1,300 compounds, 81% hits. AID 435006; in the data active = inhibition above about 48%
Casp1 ASC ctr – counter-screen for NALP3 inhibitors: yeast caspase-1-ASC. shares compounds with NALP3 yeast inh. yeast expressing Caspase-1-ASC, luminescence counter screen. inhibition, % at 10 µM. 1,000 compounds, 66% hits. AID 488784
NALP3 yeast rt – retest-confirmed inhibitor of NALP3 in yeast; inhibition, % at 10 µM; 1,000 compounds, 53% hits; yeast expressing human NALP3, luminescence read-out; shares compounds with NALP3 yeast inh
Numbers without * were called inactive; ? = inconclusive; / = no result given. Sampled rows, rich in hits. Any-hit rate of the full collection: about 4.6%. Rule as the data show it, unless noted: active = inhibition above about 50%; inactive = the rest.

SMILES	tim10-1 inh	SKKanGAS inh	NALP3 yeast inh	TIM10 inh	PfHsp90 yeast 2	tim23-1 inh	NALP3 yeast conf	Casp1 ASC ctr	NALP3 yeast rt
Cc1cccc(NCc2cc(Cl)ccc2O)n1	0.9	1.8	50.9*	-5.0	11.0	15.6	45.5	46.8	41.8
COc1cccc(NS(=O)(=O)c2ccc(Br)s2)c1	22.3	6.6	52.9*	-13.4	29.4	9.2	63.2*	47.1	30.3
Cc1ccc(S(=O)(=O)N2CC(O)CC2C(=O)OCC(=O)Nc2ccc([N+](=O)[O-])cc2C(F)(F)F)cc1C (centres undefined)	-9.9	/	0.5	0.4	-14.9	-3.8	/	/	/
COc1ccc(NC(=O)c2ccc(F)c(F)c2)c2ccccc12	-2.7	-13.5	50.1*	4.3	10.9	2.4	61.2*	27.2	43.6
Cc1cc(C)n(CCC(=O)N/N=C/c2ccc(O)cc2)n1	16.4	-11.3	7.2	-11.9	-1.3	8.2	/	/	/
Cn1ncc2c(Nc3ccc(Cl)c(Cl)c3)ncnc21	21.5	?	-4.3	7.4	-13.3	22.6	/	/	/
Cn1cccc1/C=N/n1c(-c2ccccc2)n[nH]c1=S	10.1	-1.2	34.3	32.0	-2.9	25.7	/	/	/
CCCC(=O)Nc1sc(C)c(-c2ccc(OC)cc2)c1C#N	6.1	4.9	10.0	-2.4	-9.5	1.3	/	/	/
Cc1cc(=O)[nH]c(SCC(=O)N2CCCC(C)C2)n1 (centres undefined)	-15.8	2.4	15.4	-6.2	4.9	8.2	/	/	/
COC(=O)CN1C(=O)N/C(=C/c2ccc(OC)cc2)C1=O	3.7	-6.3	-9.5	0.1	-17.4	3.2	/	/	/
O=C(/C=C/c1ccccc1)c1c[nH]c2ccccc12	-59.7	-12.1	50.2*	-23.9	26.3	16.0	62.6*	/	/
NCCc1nnc(SCC(=O)Nc2cccc(Cl)c2)o1	0.6	-2.6	52.4*	-2.1	-10.4	6.1	75.0*	56.8*	68.4*
CCN(CC)CCN(C(=O)c1c(F)cccc1F)c1nc2cc(C)cc(C)c2s1	18.2	1.5	13.7	22.1	-1.6	19.7	/	/	/
Cc1cc(S(=O)(=O)N2CCCCCC2)c(Cl)cc1Cl	2.5	22.2	61.4*	1.0	/	-5.1	64.3*	70.5*	49.8
CCc1[nH]nc(C(=O)N2CCCC(Nc3cccc(F)c3)C2)c1C (centres undefined)	-0.4	19.8	0.7	0.7	1.4	1.0	/	/	/
COc1ccccc1-c1ccc(SCc2ccc(C)cc2)nn1	3.4	3.0	54.5*	-9.5	13.5	8.0	58.9*	52.5*	54.5*
CCc1cccc(NC(=O)c2cnn(-c3ccccc3)c2C)c1	-14.0	-3.9	58.8*	-49.3	24.4	34.6	67.1*	56.8*	67.2*
O=C(NC(=S)/C(=C1\CCCCCN1)[N+](=O)[O-])c1ccccc1	-14.5	/	58.7*	-8.9	22.0	6.5	54.2*	64.2*	44.0
CCOC(=O)C1CCN(S(=O)(=O)c2c(C)[nH]c(C)c2C(=O)N2CCCCC2)CC1	-3.3	3.0	2.2	15.3	-9.1	-4.4	/	/	/
O=C1/C(=C/c2cccnc2)SC(=S)N1c1ccc(O)cc1	5.9	-20.7	87.3*	-2.1	-2.6	-9.7	89.2*	90.0*	74.0*
O=C(Oc1oc(-c2ccco2)nc1C=Nc1ccccc1)c1ccoc1	18.4	3.6	-2.0	-2.1	5.5	10.2	/	/	/
Cc1cc(NC(=O)CSCC(=O)Nc2ccc(C)c(C)c2)no1	-4.5	/	-0.4	1.8	0.1	-0.8	/	/	/
CC1(c2nnc(-c3ccccc3)o2)CC(c2c(Cl)cccc2Cl)=NO1 (centres undefined)	-1.1	-6.2	55.0*	-36.4	-7.0	29.9	70.8*	32.1	37.4
COc1cc2[nH]c(=O)c(C(=O)NCc3ccc(F)cc3)c(O)c2cc1OC	-5.0	0.3	11.9	-5.5	7.6	-10.0	/	/	/
Cc1ccc(NC(=O)c2cc3ccccc3o2)cc1Cl	-4.2	-4.0	50.4*	37.8	9.9	46.8	67.8*	39.1	40.4
SMILES	tim10-1 inh	SKKanGAS inh	NALP3 yeast inh	TIM10 inh	PfHsp90 yeast 2	tim23-1 inh	NALP3 yeast conf	Casp1 ASC ctr	NALP3 yeast rt
CCCCOc1ccc(C2/C(=C(\O)c3ccc4c(c3)OCCO4)C(=O)C(=O)N2CCCN2CCOCC2)cc1 (centres undefined)	4.6	-8.9	59.5*	11.0	3.9	7.3	54.9*	68.3*	53.5*
Cc1snc(SCc2ccc(Cl)cc2)c1C#N	-4.7	15.1	52.4*	5.0	9.2	1.2	49.4*	62.8*	25.4
CN1CCN(c2ccccc2NC(=O)c2cc3c(s2)-c2ccccc2OC3)CC1	27.1	2.3	70.7*	39.4	20.7	13.3	76.2*	81.8*	75.5*
CCOC(=O)c1cnc(SC)nc1N1CCCC1	-21.7	-8.8	55.5*	-20.2	31.4	2.2	51.6*	55.6*	41.9
CC1CCCCN1S(=O)(=O)c1cnc(Cl)c(Br)c1 (centres undefined)	-17.6	0.2	54.9*	-56.0	8.8	3.9	53.7*	/	/
COc1ccccc1OCCSc1nc2ccccc2n1CC(O)CO (centres undefined)	0.7	-3.3	5.1	4.2	21.1	14.1	/	/	/
COc1ccc(Cn2c(=O)sc3ccccc3c2=O)cc1	11.1	/	50.6*	6.4	-2.0	9.9	59.5*	60.0*	42.6
Cc1ccc(OCC(=O)NNC(=O)CCc2ccccc2)c(Br)c1	16.2	-3.2	26.6	-6.4	-6.7	21.6	/	/	/
CCCCCOC(=O)Nc1nnc(CCCCC)s1	11.7	-0.6	38.3	2.2	/	24.7	/	/	/
Cc1cccc(NC(=O)c2cnc3sccn3c2=O)c1	2.5	3.1	56.4*	24.7	29.9	40.1	66.2*	52.2*	46.0
O=C(CS(=O)(=O)c1ccccc1)Nc1nccs1	0.9	0.5	-3.3	-7.5	-6.5	10.3	/	/	/
Cn1c(N=Nc2ccccc2)nc2ccccc21	15.4	47.3	23.3	26.2	12.5	32.1	/	/	/
COc1ccc(-c2cc3ncc(C(C)=O)c(C)n3n2)cc1	-5.0	24.8	22.4	5.7	-14.2	9.5	/	/	/
COc1ccc(S(=O)(=O)N2CCC3(CC2)OCCN3S(=O)(=O)c2ccc(OC)cc2)cc1	-6.2	0.7	1.4	12.2	/	7.1	/	/	/
Cc1ccc(S(=O)(=O)NNC2CC(=O)N(c3ccc(Br)cc3)C2=O)cc1 (centres undefined)	6.1	1.2	-5.9	9.5	-6.0	-3.8	/	/	/
Cc1ccc(Nc2nc(N)c3ccccc3n2)cc1Cl	5.4	8.9	54.6*	25.2	26.0	44.4	64.6*	38.0	31.9
Fc1ccc2cc(-c3ccccc3)ncc2c1	13.7	/	28.4	17.1	-0.6	40.2	/	/	/
COc1ccc(CC(=O)N2CCN(c3ccccc3)CC2)cc1	-4.0	-2.2	19.1	1.0	1.4	8.0	/	/	/
Nc1ccc(Oc2cc(N)cc(Oc3ccccc3)c2)cc1	28.6	6.3	50.3*	34.9	7.5	48.4	63.5*	22.8	44.6
